# Calls of active or inactive are those of the source. Rule for the calls: active = hit-call score of the fitted dose curve at least 0.9, where 1 is the maximum; inactive = score below 0.9.
# Key:
# [1] = CCTE_Harrill_HTTr_Viability_MCF7: CCTE's 6-hour Cell Viability Assessment for the High-Throughput Transcriptomics (HTTr) Platform, in MCF-7 cells cultured in DMEM + 10% fetal bovine serum, Harrill Lab (AID 2284010)
# How it was run: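 Membrane integrity was scored by high-content imaging of propidium iodide dye exclusion after a 6 h exposure across an eight-point dilution series. Data were fitted bidirectionally relative to DMSO as negative control and baseline.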
# [2] = CCTE_Harrill_HTTr_Apoptosis_MCF7: CCTE's 6-hour Apoptosis Assessment for the High-Throughput Transcriptomics (HTTr) Platform, in MCF-7 cells cultured in DMEM + 10% fetal bovine serum, Harrill Lab (AID 2284011)
# How it was run: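 Apoptosis in MCF-7 cells grown in DMEM with 10% fetal bovine serum was scored after a six hour exposure by high content imaging of caspase-3/7 activation (CellEvent Caspase 3/7 Green), with DMSO serving as negative control and baseline.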
Structure (SMILES),outcome [1],outcome [2]
c1ccc2sc(SN(C3CCCCC3)C3CCCCC3)nc2c1,inactive,inactive
C=O,inactive,inactive
CC1(C)[C@@H]2CC[C@@]1(C)[C@H](O)C2,inactive,inactive
O=C(O)CCCCCCCC(=O)O,inactive,inactive
O=P(c1ccccc1)(c1ccccc1)c1ccccc1,inactive,inactive
CN(C)CCOCCN(C)C,inactive,inactive
Cc1ccc(C(=O)c2cc(O)c(O)c([N+](=O)[O-])c2)cc1,inactive,inactive
Cc1cccc(Nc2ccccc2C(=O)O)c1C,inactive,inactive
C=C(C)[C@@H]1CC[C@@H](C)C[C@@H]1O,inactive,inactive
Clc1ccc(Cl)c(Cl)c1Cl,inactive,inactive
CNC[C@H](O)c1cccc(O)c1,inactive,inactive
CCCCCC(CO)CCC (stereo not given),inactive,inactive
CC(CN1c2ccccc2Sc2ccccc21)N(C)C (stereo not given),inactive,inactive
CCCCCCCCCCCCOCCO,inactive,inactive
O=C(O)Cc1cccc2ccccc12,inactive,inactive
N#Cc1ccc(CC(=NNC(=O)Nc2ccc(OC(F)(F)F)cc2)c2cccc(C(F)(F)F)c2)cc1,inactive,inactive
CCCCCCCCC,inactive,inactive
CCCCNC(=O)NS(=O)(=O)c1ccc(C)cc1,inactive,inactive
CC(C)C[C@H]1C(=O)N2CCC[C@H]2[C@]2(O)O[C@](NC(=O)[C@@H]3C=C4c5cccc6[nH]c(Br)c(c56)C[C@H]4N(C)C3)(C(C)C)C(=O)N12,inactive,inactive
CC1(C)CCC(C)(C)c2cc(C(=O)Nc3ccc(C(=O)O)cc3)ccc21,inactive,inactive
